This is part of a sample that, as a whole, favours compounds with a hit. Of some 83,000 tested, about 20% had one in any assay.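 Compound tested at a single concentration for 48 hours in 96-well plates; a percent growth value below 10 was scored as active.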 A number with no mark means an inactive call. The source made the active and inactive calls.

Holding throughout (test): NCI-60 one-dose screen, 48 h (100 = growth as untreated, 0 = no growth, -100 = all killed)
For assay [1], the system named is T-47D breast. As to conditions: 10 µM unless noted.
The test system of assay [2] is BT-549 breast. Conditions: 10 µM unless noted.
The test system of assay [3] is MDA-MB-435 melanoma. As to conditions: 10 µM unless noted.
Assay [4] has as its system SW-620 colon. As to conditions: 10 µM unless noted.
For assay [5], the system named is MCF7 breast. Conditions: 10 µM unless noted.
The subject of assay [6] is HCT-116 colon. As to conditions: 10 µM unless noted.
Assay [7] concerns HCC-2998 colon. As to conditions: 10 µM.
Assay [8] has as its system KM12 colon. Conditions: 10 µM unless noted.

As to `COc1cc(Nc2ncc3c(n2)-c2ccc(Cl)cc2C(c2c(F)cccc2OC)=NC3)ccc1C(=O)O`, the growth in assay [1] was 79.6%; in assay [2], 62.8%; in assay [3], 85.9%; in assay [4] it was 54.7%; in assay [5] it was 42.5%; in assay [6], 45.3%. Moreover, the growth in assay [7] is 87.5%; in assay [8] it was 28.3%.
For the compound `COc1cc(C(=O)NNC(=O)c2ccc(NC(=O)CCl)cc2)cc(OC)c1OC`, the growth in assay [1] was 64.3%; in assay [2], 66.8%; in assay [3] it was 92.5%; in assay [4], 65.5%; in assay [5], 61.8%; in assay [6], 44.5%. Moreover, the growth is 88.7% in assay [7] and 99.7% in assay [8].
Take `COc1ccc2nc3cc(Cl)ccc3c(Nc3ccc(N(C)C)cc3)c2c1`: the growth in assay [1] was 86.3%; in assay [2], 72.1%; in assay [3], 99.9%; in assay [4], 95.1%; in assay [5], 83.5%; in assay [6], 96.9%. Also, the growth was 91.9% in assay [7] and 83.1% in assay [8].
Take `CN[C@@H]1C[C@H]2O[C@@](C)([C@@H]1OC)n1c3ccccc3c3c4c(c5c6ccccc6n2c5c31)C(=O)N[C@H]4O`: the growth in assay [1] is -49.2% (active); in assay [2] it was -88.5% (active); in assay [3], -79.4% (active); in assay [4] it was -6.96% (active); in assay [5], -46.8% (active); in assay [6] it was -49.3% (active). The results for the growth in assay [7] and in assay [8] were -74.5% (active) and -59.8% (active), respectively.
Take `Cc1c(CN2CCN(C(=O)[C@H](C)O)CC2)sc2c(N3CCOCC3)nc(-c3cnc(N)nc3)nc12`: the growth in assay [1] was -38% (active); in assay [2] it was -3.06% (active); in assay [3], -9.11% (active); in assay [4] it was 7.94% (active); in assay [5], 1.68% (active); in assay [6], 5.47% (active). In addition, the growth in assay [7] is 0.359% (active); in assay [8], 6.74% (active).
On to `CSc1nc2ncnc(SC)c2[nH]1`, for which the growth was 105% in assay [1]; 93.3% in assay [2]; 100% in assay [3]; 109% in assay [4]; 93.1% in assay [5]; 81.4% in assay [6]. Besides, the growth in assay [7] was 113%; in assay [8], 106%.
For the compound `CNS(=O)(=O)Nc1nccc(Cc2c(C)c3ccc(Oc4ncccn4)cc3oc2=O)c1F`, the growth is 60.1% in assay [1]; 68.6% in assay [2]; 37.1% in assay [3]; 29% in assay [4]; 79.2% in assay [5]; 19.2% in assay [6]. Moreover, the growth in assay [7] was 1.07% (active); in assay [8] it was 26.1%.
As to `Cc1cnc(NC(=O)Nc2cc(Br)c(C)cc2OC[C@@H]2CNCCO2)cn1`, the growth in assay [1] is -46.5% (active); in assay [2], 23.6%; in assay [3], -36.2% (active); in assay [4], 20.8%; in assay [5], 2% (active); in assay [6] it was 10.4%. Moreover, the growth in assay [7] was 12%; in assay [8], 15%.
`CC1(/C=N/NC(N)=S)NC(=O)NC1=O` (stereo not given): the growth in assay [1] was 79.5%; in assay [2] it was 105%; in assay [3] it was 107%; in assay [4], 106%; in assay [5] it was 94.8%; in assay [6] it was 98.4%. The growth in assay [7] is 118%; in assay [8], 104%.
Take `CCCCCCCC(=O)SCC/C=C/[C@@H]1CC(=O)NCc2nc(co2)C2=N[C@@](C)(CS2)C(=O)N[C@@H](C(C)C)C(=O)O1`: the growth in assay [1] is -5.12% (active); in assay [2], 13.2%; in assay [3], -31.8% (active); in assay [4], -29.2% (active); in assay [5], 14.9%; in assay [6], -63.2% (active). The growth was -68.8% (active) in assay [7] and 1.36% (active) in assay [8].
Take `Cc1c(NC(=O)OC[C@@H]2COCCN2)cn2ncnc(Nc3ccc4c(cnn4Cc4cccc(F)c4)c3)c12`: the growth is -16.7% (active) in assay [1]; 0.365% (active) in assay [2]; 2.07% (active) in assay [3]; 1.74% (active) in assay [4]; 1.5% (active) in assay [5]; 0.842% (active) in assay [6]. The growth in assay [7] was 3.83% (active); in assay [8], 8.03% (active).
With `COc1ccc(OC)c(NC2=C(SCCc3ccccc3)C(=O)c3ccccc3C2=O)c1`, the growth is 70.6% in assay [1]; 79.5% in assay [2]; 94.7% in assay [3]; 94% in assay [4]; 69.7% in assay [5]; 72.3% in assay [6]. In addition, the growth was 102% in assay [7] and 76.7% in assay [8].
Regarding `O=C(Nc1ccc(N=Nc2ccccc2)cc1)c1cccc2ccccc12`, the growth in assay [1] is 66.3%; in assay [2] it was 53.5%; in assay [3], -17.2% (active); in assay [4], 40%; in assay [5], 42%; in assay [6], 36.1%. Also, the growth in assay [7] is 78.5%; in assay [8] it was 47.7%.
With `Cn1cc(-c2ncnc3ccc(-c4cnc(Cl)c(NS(C)(=O)=O)c4)cc23)c2ccccc21`, the growth in assay [1] was -23.9% (active); in assay [2] it was 4.5% (active); in assay [3], 7.19% (active); in assay [4] it was 21.3%; in assay [5] it was 7.57% (active); in assay [6], 20.3%. In addition, the growth in assay [7] was 17.7%; in assay [8], 25.3%.
Take `CN(C[C@@H]1COCCO1)S(=O)(=O)Nc1ccc2ccc3ncc(-c4cnn(C)c4)cc3c(=O)c2c1`: the growth in assay [1] was 15.9%; in assay [2], 28.1%; in assay [3], 44.7%; in assay [4] it was 37%; in assay [5], 36.3%; in assay [6], 24.1%. For the same compound, the growth in assay [7] was 74.1%; in assay [8], 10.2%.

These data come from PubChem BioAssay (NCI).
